For 21 molecules, growth inhibition results are on record in PubChem BioAssay (NCI).

A short description of assay [1]: NCI Yeast Anticancer Drug Screen. Data for the rad50 strain (AID 155).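 Also: 0% = growth of vehicle-only cultures of the same strain.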 As to conditions: S. cerevisiae rad50 strain growth inhibition; at 50.0 µM; stronger effect = higher value. Put shortly: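 DNA repair mutant yeast, compound exposure, growth read-out; inhibition is taken relative to vehicle.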
Assay [2] can be described thus: NCI Yeast Anticancer Drug Screen. Data for the mec2-1 strain (AID 157). The following applies: S. cerevisiae mec2-1 strain, at 50.0 µM, stronger effect = higher value. The gist of the method:
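Test agents were screened against the mec2-1 yeast strain, with defined DNA repair or cell cycle alteration. Growth was scored as inhibition against vehicle-only controls.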

Assay [3] in a line: NCI Yeast Anticancer Drug Screen. Data for the sgs1 mgt1 strain (AID 161).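 Also: 0% = growth of cultures given vehicle only.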 As to conditions: S. cerevisiae sgs1 mgt1 strain, at 50.0 µM, stronger effect = higher value. The gist of the method: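 Mutant yeast exposed to compound; growth scored against vehicle-only wells.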
Assay [4] in a line: NCI Yeast Anticancer Drug Screen. Data for the cln2 rad14 strain (AID 165).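 Also: 0% = growth equal to vehicle treated cultures.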 As to conditions: S. cerevisiae cln2 rad14 strain, at 50.0 µM, stronger effect = higher value. The gist of the method:
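Growth of compound-exposed yeast (cln2 rad14 genotype) measured and expressed as inhibition relative to vehicle.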

Assay [5] is described as follows: NCI Yeast Anticancer Drug Screen. Data for the bub3 strain (AID 167). The following applies: S. cerevisiae bub3 mutant strain, at 50.0 µM, stronger effect = higher value. Put shortly:
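In this screen, a yeast mutant lacking normal mitotic checkpoint function is challenged with compound. Relative growth versus vehicle gives the inhibition value.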

Assay [6] can be described thus: NCI Yeast Anticancer Drug Screen. Data for the mlh1 rad18 strain (AID 175). The following applies: S. cerevisiae mlh1 rad18 strain growth inhibition; at 50.0 µM; stronger effect = higher value. Put shortly: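 In this whole-cell yeast screen, a strain with altered DNA damage repair is challenged with compound, and its growth is measured against matched vehicle-treated controls.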

SMILES strings stand for the structures. This is part of a sample that, as a whole, favours compounds with a hit. Of some 79,000 tested, about 15% had one in any assay. A number with no mark means an inactive call. Active and inactive are the calls of the source. Rule as the data show it: active = growth inhibition above about 70%; inactive = the rest.

For `CCCC(=O)OC1=CC(=O)c2ccccc2C1=O`, the growth inhibition in assay [1] was 22.9%; in assay [2] it was 16.6%; in assay [3] it was 29.1%; in assay [4], 26.5%; in assay [5], -10.2%; in assay [6] it was 6.3%.
Turning to `C[N+](C)(N)c1nc(N)c(C#N)c(C#N)c1C#N`, the growth inhibition in assay [1] is 13.6%; in assay [2] it was -18.7%; in assay [3] it was -10.9%; in assay [4], -24.4%; in assay [5], 5.1%; in assay [6] it was 13.8%.
For `NC(=O)C(O)(c1ccc(Br)cc1)C(Cl)Cl` (stereo unspecified), the growth inhibition in assay [1] is 4.65%; in assay [2] it was 3.05%; in assay [3], -5.55%; in assay [4] it was 9.05%; in assay [5], 11.6%; in assay [6], 5.95%.
Regarding `CC(=O)c1ccc(C)cc1C`, the growth inhibition was 27.9% in assay [1]; 4.35% in assay [2]; 15.3% in assay [3]; 2.65% in assay [4]; 15.4% in assay [5]; 2.95% in assay [6].
Take `O=C(O)C1NCCC1Oc1ccccc1` (stereo unspecified): the growth inhibition in assay [1] is -3.9%; in assay [2], -3.7%; in assay [3] it was -16%; in assay [4] it was -12.8%; in assay [5] it was -1.5%; in assay [6], 2.65%.
Regarding `Cc1cc2c(c3ccccc13)Cc1ccccc1-2`, the growth inhibition is -5.65% in assay [1]; 9.2% in assay [2]; -7% in assay [3]; 7.35% in assay [4]; 15.4% in assay [5]; -13.8% in assay [6].
Take `CCCCNC(=S)N(CCCC)CCCC`: the growth inhibition is 21.8% in assay [1]; 18.2% in assay [2]; 10.3% in assay [3]; -16.2% in assay [4]; 30.9% in assay [5]; 13.1% in assay [6].
In the case of `O=c1[nH]c2ccccc2c(O)c1/C=N/C(=S)NCc1ccccc1`, the growth inhibition in assay [1] was -23.1%; in assay [2], -23.8%; in assay [3], 3.95%; in assay [4], 0.2%; in assay [5], 0.7%; in assay [6], -37.2%.
Take `Cc1c(N)cc2c(c1[N+](=O)[O-])C(C)(C)CC2(C)C`: the growth inhibition is 3.15% in assay [1]; -14.1% in assay [2]; 1.6% in assay [3]; -5.2% in assay [4]; 11.9% in assay [5]; -0.85% in assay [6].
With `COc1ccc2nc(C)c3c(c2c1)C(=O)N(CCC[N+]1([O-])CC[N+]([O-])(CCCN2C(=O)c4c(c5cc(OC)ccc5[n+]([O-])c4C)C2=O)CC1)C3=O` (stereo unspecified), the growth inhibition in assay [1] was -0.2%; in assay [2] it was -7.8%; in assay [3], -5.65%; in assay [4], -35.7%; in assay [5], 2.3%; in assay [6], 26.1%.
As for `CCCCCC(CN(C)C)C(O)CCc1ccc(Cl)c(Cl)c1` (stereo unspecified), the growth inhibition in assay [1] is 98.5% (active); in assay [2], 79.2% (active); in assay [3], 98% (active); in assay [4], 98.5% (active); in assay [5], 80.5% (active); in assay [6] it was 98.6% (active).
Regarding `CC(C)=CCN(N=O)c1ncnc2nc[nH]c12`, the growth inhibition in assay [1] was -10.1%; in assay [2], 31.1%; in assay [3], -24.8%; in assay [4], -2.5%; in assay [5], 18.9%; in assay [6], 9.85%.
`COC1OCC(OS(C)(=O)=O)C(NC(C)=O)C1OS(C)(=O)=O` (stereo unspecified): the growth inhibition is -13.9% in assay [1]; -2.85% in assay [2]; -3.05% in assay [3]; -19.2% in assay [4]; 0.45% in assay [5]; 2.25% in assay [6].
Consider `Cc1ccc2c(-c3ccc4ccccc4c3)c3ccccc3cc2c1`, for which the growth inhibition is 7.7% in assay [1]; -10.2% in assay [2]; -2.8% in assay [3]; -12.6% in assay [4]; -2.35% in assay [5]; -40.5% in assay [6].
For `Cc1cc(C)c(C(=O)CSC(=N)N)c(C)c1`, the growth inhibition in assay [1] was -4.45%; in assay [2], 11.3%; in assay [3], 7.5%; in assay [4], -6.6%; in assay [5], 9.55%; in assay [6] it was 2.4%.
On to `C=C(C(=O)O)C(=O)O`, for which the growth inhibition was -14.4% in assay [1]; -3.6% in assay [2]; -2.2% in assay [3]; 4.35% in assay [4]; 2% in assay [5]; -4.7% in assay [6].
As for `Cc1c(C(=O)O)c(-c2ccc([N+](=O)[O-])cc2)c(C=O)n1-c1ccccc1`, the growth inhibition is -4.9% in assay [1]; 10.9% in assay [2]; 3.3% in assay [3]; -8.5% in assay [4]; 25.7% in assay [5]; 22.9% in assay [6].
Turning to `CCO[Si](C)(CCC#N)OCC`, the growth inhibition was 6.05% in assay [1]; -64% in assay [2]; -12.7% in assay [3]; 30.9% in assay [4]; -31.6% in assay [5]; 4.75% in assay [6].
As for `CC(C)/C=N/N=C/C(C)C`, the growth inhibition in assay [1] is -15.8%; in assay [2] it was 9.7%; in assay [3] it was -16.6%; in assay [4], 15.3%; in assay [5] it was -13.6%; in assay [6], -12.8%.
Take `O=C(O)Cc1ccc(Br)cc1`: the growth inhibition in assay [1] is 29.4%; in assay [2], -8.95%; in assay [3], 11.9%; in assay [4], 10.8%; in assay [5], 1.1%; in assay [6], 5.7%.
For `CC(=O)O[C@@H]1[C@H]2O[C@H]2[C@H]2O[C@@]2(COC(=O)c2ccccc2)[C@H]1OC(C)=O`, the growth inhibition is 12.8% in assay [1]; -25.2% in assay [2]; 24.4% in assay [3]; -6% in assay [4]; 0.75% in assay [5]; -38.5% in assay [6].
